Growth data for 33 compounds are collected here from PubChem BioAssay (NCI).

Several values for one entry are separate records, joined by “and”; a condition that tells them apart may be missing. Identical values can stand only once. This is part of a sample that, as a whole, favours compounds with a hit. Of some 83,000 tested, about 20% had one in any assay.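 Cells were grown in 96-well plates and exposed to the test compound at a single concentration for 48 hours; results are reported as percent growth, with values below 10 considered active.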 Activity calls are given as the source filed them.

The subject of one assay is UO-31 renal. Put plainly: NCI-60 one-dose screen, 48 h (100 = growth as untreated, 0 = no growth, -100 = all killed). The note with it: 10 µM unless noted.
Take `Oc1ccc(/C=C/c2ccccc2)cc1`: the growth was 17.8% (inactive) and 11.6% (inactive). Still for that read-out and setting: the result for `CC(=O)C(/C=N/C(N)=O)=C(/C)O` reads 91.1% (inactive); that for `COC(=O)c1nc(N)nc(C(=O)OC)c1C(=O)c1ccc(OC)cc1`, 89.6% (inactive) and 66.3% (inactive). Consider `Cc1cc(O)c2c(c1)C(=O)c1cc(O)cc(O)c1C2=O`, for which the growth is 76.6% (inactive) and 71.2% (inactive). In the case of `C#CCN(C)Cc1ccccc1`, the growth was 87.2% (inactive) and 93.2% (inactive). For the compound `CCN(CC)CCCC(C)Nc1ccnc2cc(Oc3ccccc3)ccc12` (stereo not drawn), the growth was 49.2% (inactive) and 50.6% (inactive). With `COc1ccccc1NC(=O)OCC#CCOC(=O)Nc1ccccc1OC`, the growth is 71.4% (inactive) and 80.2% (inactive).

On to `Cc1cc(O)c(C(C)C)cc1S(=O)(=O)O` (tested in a mixture with another compound), for which the growth was 90.7% (inactive) and -18.5% (active) and 77.4% (inactive). In the case of `Oc1c(CN2CCCCC2)ccc2cccnc12`, the growth was 8.37% (active) and -0.287% (active).

Turning to `NS(=O)(=O)c1cc2c(cc1Cl)NC(C(Cl)Cl)NS2(=O)=O` (stereo not drawn), the growth is 90.7% (inactive) and 87.4% (inactive).

On to `COc1cc2nc(N3CCN(C(=O)C4COc5ccccc5O4)CC3)nc(N)c2cc1OC` (stereo not drawn), for which the growth is 94.5% (inactive) and 98.7% (inactive) and 85% (inactive).

Another assay has as its system TK-10 renal. The assay is described as above. To be noted: 10 µM unless noted.
For `O=C(O)C1(C(=O)O)CCC1.[NH2-].[NH2-].[Pt+2]`, the growth was 111% (inactive) and 104% (inactive). On the same count and under the same terms, under `CC1(C)[C@@H](OC(=O)CCC(=O)O)CC[C@]2(C)[C@H]3C(=O)C=C4[C@@H]5C[C@@](C)(C(=O)O)CC[C@]5(C)CC[C@@]4(C)[C@]3(C)CC[C@@H]12` stands 104% (inactive) and -36.8% (active).

For the compound `CCNC(=O)Nc1ccc(-c2nc3c(c(N4CCOC[C@@H]4C)n2)CCN(C2COC2)C3)cc1`, the growth was 44.4% (inactive) and -22.3% (active). As for `O=C1C2=C(C(=O)c3ccccc31)C(O)(S(=O)(=O)O)C(O)(S(=O)(=O)O)C1N=CC=CC21` (stereo not drawn), the growth was 71.8% (inactive) and 68.1% (inactive). The same measure, in the same setting: under `COc1ccc2c(=O)cc(-c3ccccc3)[nH]c2c1` stands 48.4% (inactive) and 63.7% (inactive). On to `COc1cc(Nc2nc3ccccc3nc2NS(=O)(=O)c2ccc(NC(=O)c3ccc(C)c(OC)c3)cc2)cc(OC)c1`, for which the growth is 54.1% (inactive) and -35.5% (active).

In the case of `COc1cc(-c2nccc3cc4c(cc23)OCO4)cc(OC)c1OC`, the growth is 44.9% (inactive) and 28.9% (inactive). Still for that read-out and setting: the result for `CCN(CC)CCC(CNc1ccnc2cc(Cl)ccc12)c1ccc(OC)cc1` (stereo not drawn) reads 58.5% (inactive) and 46.3% (inactive); that for `CC(=O)Nc1ccc(O)cc1`, 87.4% (inactive) and 69.9% (inactive) and 101% (inactive). `c1ccc2c(CC3=NCCN3)cccc2c1`: the growth was 114% (inactive) and 108% (inactive). `Cc1nn(-c2ccc(Cl)cc2)c2ncnc(N/N=C/c3ccccc3O)c12`: the growth is 16.4% (inactive) and 36.7% (inactive).

`CCN(CC)C(=S)SSC(=S)N(CC)CC`: the growth was 96.9% (inactive). Regarding `Nc1nc(SC/C=C/CCl)c2[nH]cnc2n1`, the growth is 109% (inactive) and 95% (inactive).

Take `CC1CCCC(=O)O1` (stereo not drawn): the growth was 103% (inactive) and 108% (inactive). On the same count and under the same terms, the result for `c1ccc(NCc2ccc3c(c2)OCO3)cc1` reads 102% (inactive) and 99.7% (inactive). For the compound `CN(Cc1ccccc1)Cc1ccccc1`, the growth was 88.2% (inactive).

For the compound `O=[N+]([O-])c1ccc(N/N=C\c2cc(Br)ccc2O)nc1`, the growth was 22.1% (inactive) and 37.9% (inactive). Same read-out and setting: under `O=C(Nc1ccc(Br)cc1)c1cc(Br)ccc1O` stands 9.29% (active) and 1.36% (active).

In the case of `CN(C)c1ccc(C(=C2C=CC(=[N+](C)C)C=C2)c2ccccc2Cl)cc1`, the growth is -30.6% (active) and -72.4% (active). `O=C(Cc1cccc2ccccc12)N/N=C/c1ccc2c(c1)CCC2`: the growth was 89.4% (inactive).

As to `O=C(O)C1C2C=CC(C2)C1C(=O)O` (stereo not drawn), the growth is 91.1% (inactive) and 32.5% (inactive) and 106% (inactive).

Consider `COc1cc(C(=O)c2ccc3c(c2)OCO3)cc(OC)c1OC`, for which the growth is 31.7% (inactive) and 27.3% (inactive).
